Reference: PubChem BioAssay AID1851 (National Center for Advancing Translational Sciences (NCATS), 2009)
Out of some 16,000 compounds screened, about 5,100 (32%) were called active. About 25% were inconclusive and are not listed. The call rests on the fitted dose curve; in most records, active means well fitted curve in the direction sought with a large enough effect; inconclusive means small, poorly fitted or top-dose-only effect, or effect the other way; inactive means no such curve, though single readings can be large or run the other way. The list shows a part of the results.

The molecules below were run against Cytochrome P450 3A4 (Homo sapiens) (UniProt P08684) (assay: Cytochrome panel assay with activity outcomes). Details: recombinant CYP, pro-luciferin dealkylation, luminescence, p450-cyp3a4; series mostly up to 57.1 µM; activity, negative = inhibition: at the top concentration.
On the % scale 0 is the no-effect control and ±100 the full control effect.

Cytochrome P450 3A4 (Homo sapiens), sequence (P08684 whole entry, looked up): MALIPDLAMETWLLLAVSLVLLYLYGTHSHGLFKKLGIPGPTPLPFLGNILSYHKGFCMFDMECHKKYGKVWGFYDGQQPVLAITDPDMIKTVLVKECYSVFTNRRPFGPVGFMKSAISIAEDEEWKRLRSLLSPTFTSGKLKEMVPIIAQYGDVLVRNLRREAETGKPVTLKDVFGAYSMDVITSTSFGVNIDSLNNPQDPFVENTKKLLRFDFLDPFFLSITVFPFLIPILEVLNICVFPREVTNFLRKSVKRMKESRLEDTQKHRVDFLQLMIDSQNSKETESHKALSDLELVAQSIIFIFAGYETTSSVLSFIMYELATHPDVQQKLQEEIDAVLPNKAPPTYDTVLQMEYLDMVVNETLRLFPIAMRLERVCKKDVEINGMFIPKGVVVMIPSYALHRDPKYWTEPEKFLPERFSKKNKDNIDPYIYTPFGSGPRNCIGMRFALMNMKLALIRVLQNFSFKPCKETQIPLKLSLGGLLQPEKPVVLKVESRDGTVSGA

Row | SMILES | activity, negative = inhibition | AC50
1 | COCCNc1ncnc2ccc(-c3cccnc3)cc12 |  | 10 µM (active)
2 | Cc1cccc(NC(=O)CSc2nnnn2C)n1 | -9.12% (inactive) | 
3 | COc1ccc(OCC(=O)NNC(=O)c2ccc(-c3ccccc3)cc2)cc1 | -12.2% (inactive) | 
4 | CC1(C)[C@@H]2CC[C@]1(C)[C@@H](OC(=O)CSC#N)C2 | -20.6% [at 11.4 µM] (inactive) | 
5 | CCN(CC)c1ccc(/C=C/c2nc3ccccc3s2)cc1 |  | 11.2 µM (active)
6 | O=c1c(CCc2ccccc2)nc2cncnc2n1Cc1ccc(F)cc1 |  | 3.16 µM (active)
7 | COc1ccc(C=O)cc1COc1ccc(C)cc1[N+](=O)[O-] | 9.27% (inactive) | 
8 | CN(C)CCNC(=O)Cn1nc(-c2ccc(Cl)cc2)ccc1=O | -11.8% (inactive) | 
9 | Cc1ccc(C(=O)N/N=C/c2ccc([N+](=O)[O-])s2)cc1 | -26.6% (inactive) | 
10 | CN1CCN(c2ncnc3ccc(-c4ccc5c(c4)OCO5)cc23)CC1 |  | 7.94 µM (active)
11 | COc1ccc(C(=O)NCC(=O)OCc2cccc(Br)c2)cc1 |  | 7.94 µM (active)
12 | Cc1ccc(-n2c(C)nnc2SCC(=O)N2CCc3ccccc3C2)cc1C |  | 8.91 µM (active)
13 | Cc1cnc(CNc2cc(-c3ccccc3CN(C)C)ncn2)cn1 | -15.1% (inactive) | 
14 | COc1ccc(-c2nc(N)c3ncn([C@H]4O[C@@H](CO)[C@@H](O)[C@@H]4O)c3n2)cc1 | -0.494% [at 11.4 µM] (inactive) | 
15 | CCOC(=O)N/N=C1/C[C@@H](O)[C@@H](O)[C@@H]2[C@@H]3C(=O)N(C4CCCCC4)C(=O)[C@H]3CC[C@H]12 | -24.5% [at 11.4 µM] (inactive) | 
16 | COCC(=O)N1CCC2(CC1)CCN(c1ccccn1)CC2 | 3.62% (inactive) | 
17 | CCOc1nc(NCCc2ccc(OC)c(OC)c2)nc(NC(C)(C)CO)n1 |  | 11.2 µM (active)
18 | CCOC(=O)CSc1nnc(NC(=O)c2cccc(S(=O)(=O)N3CCCCCC3)c2)s1 | -15.1% [at 2.29 µM] (inactive) | 
19 | O=C(Nc1ccccc1)N1CC2(CCN(C(=O)c3cc(C(F)(F)F)cc(C(F)(F)F)c3)CC2)C1 | -17.6% (inactive) | 
20 | CC1(C)Cc2ccccc2C(N/N=C/c2cccc(F)c2)=N1 | 14.5% [at 2.29 µM] (inactive) | 
21 | CC1(C)[C@@H]2CC[C@]1(CC(=O)O)[C@H](Cl)C2 | -12.3% [at 11.4 µM] (inactive) | 
22 | CN1CCCN(C)C1c1cc([N+](=O)[O-])ccc1O | -5.36% [at 11.4 µM] (inactive) | 

Row | SMILES | activity, negative = inhibition | AC50
23 | CCC(=O)Nc1ccc(C(=O)CSc2nnc(-c3ccc(O)cc3)n2CC2CCCO2)cc1OC (configuration not stated) |  | 14.1 µM (active)
24 | O=C(NCCOC12CC3CC(CC(C3)C1)C2)c1cccc(Br)c1 | -3.19% [at 2.29 µM] (inactive) | 
25 | OC[C@@H](O)COc1cccc2ccccc12 | -23% (inactive) | 
26 | Cc1nn(CC(=O)NCCN2CCOCC2)c(C)c1[N+](=O)[O-] | -13.5% (inactive) | 
27 | COc1cccc(C2=NOC(C(=O)Nc3ccc(OC)c(OC)c3)C2)c1 (configuration not stated) |  | 6.31 µM (active)
28 | COc1ccccc1/C=C/C=N/N1CCN(Cc2ccc(Cl)cc2)CC1 |  | 14.1 µM (active)
29 | Cn1cccc1C(=O)N1CCC2(CCN(C(=O)Nc3cccc(F)c3)CC2)CC1 | 21.8% (inactive) | 
30 | CC(=O)c1cccc(NC(=O)Cc2ccc3c(c2)CCCC3)c1 | -26.1% (inactive) | 
31 | Cc1noc(C)c1-c1nccc(N2CCOCC2)n1 | -9.81% (inactive) | 
32 | Cc1cccc(N2CC(O)=C(c3nc4ccccc4n3C)C2=N)c1 | -27.6% (inactive) | 
33 | c1ccc2c(CC3=NCCN3)cccc2c1 | -2.7% [at 25.6 µM] (inactive) | 
34 | N#CCCn1c(=O)c(-c2ccccc2)nc2cnc(Oc3cccc(Cl)c3)nc21 | -11.9% (inactive) | 
35 | c1ccc2c(c1)nnn2CN1CCOCC1 | -7.23% [at 11.4 µM] (inactive) | 
36 | CNc1nc(-c2ccccc2C(F)(F)F)nc2ccccc12 | -26.2% (inactive) | 
37 | CC(=O)Nc1ccc(C(=O)NNC(=O)CCc2ccccc2)cc1 | 4.97% (inactive) | 
38 | COc1ccc(CNc2cc(-c3ccoc3)ncn2)c(OC)c1 |  | 15.8 µM (active)
39 | COc1ccc(-c2c(C)oc3c(CN4CCN(CCO)CC4)c(O)ccc3c2=O)cc1OC | -0.572% [at 11.4 µM] (inactive) | 
40 | Cc1cccc(C)c1NC(=O)C(c1ccc(Cl)cc1Cl)N1CCCCC1 (configuration not stated) |  | 3.98 µM (active)
41 | COc1ccc(CSC2=C(C#N)C(=O)NC3(CCCCC3)S2)cc1 | -12.2% [at 11.4 µM] (inactive) | 
42 | CC[N+](C)(CC)CCN1C(=O)c2ccccc2S1(=O)=O | 6.19% [at 11.4 µM] (inactive) | 
43 | CN(C)S(=O)(=O)c1nc(Cl)c2[nH]cnc2n1 | -5.34% [at 11.4 µM] (inactive) | 
44 | N=c1c(C(=O)NC2CCCC2)cc2c(=O)n3ccccc3nc2n1C1CCCC1 | 6.82% (inactive) | 

Row | SMILES | activity, negative = inhibition | AC50
45 | S=C(S)O[C@@H]1C[C@@H]2C[C@H]1[C@@H]1CCC[C@H]21 |  | 3.98 µM (active)
46 | CSc1nnc2c(n1)OC(C)N(C(=O)c1ccccc1)c1ccccc1-2 (configuration not stated) | 18.2% (inactive) | 
47 | c1ncc(-c2ccoc2)c(NC2CC2)n1 |  | 7.94 µM (active)
48 | CC1(C)Cc2c(C#N)c(SCc3ccccc3)nc(N3CCOCC3)c2CO1 |  | 25.1 µM (active)
49 | Cn1cccc1C(=O)N1CCC2(CC1)CN(Cc1cc(C(F)(F)F)cc(C(F)(F)F)c1)C2 | 9.35% (inactive) | 
50 | CC(C)COCC1CC2(CC(C)(c3csc(N)n3)OC2=O)C(=O)O1 (configuration not stated) |  | 14.1 µM (active)
51 | FC(F)Sc1ccc(N=C2NN=C(c3ccc4c(c3)OCCO4)CS2)cc1 |  | 12.6 µM (active)
52 | COc1cc(C2C(C#N)=C(N)N(c3sc4c(c3C#N)CCCC4)C3=C2C(=O)CC(C)(C)C3)cc(OC)c1OC (configuration not stated) |  | 0.501 µM (active)
53 | COc1ccccc1-c1cc(-n2ccnc2)ncn1 |  | 0.316 µM (active)
54 | CN(CCCNC(=O)c1ccc(/C=N/O)nc1)CCCN(C)Cc1ccccc1 | 2.5% (inactive) | 
55 | COC(=O)c1ccc(NC(=O)c2cc3sccc3n2C)cc1 | -90.9% (inactive) | 
56 | C/C(=N\OC(=O)c1ccc(F)cc1)c1nccs1 | 4.23% (inactive) | 
57 | CC(C)C1NC(=S)N(Cc2ccccc2)C1=O (configuration not stated) |  | 14.1 µM (active)
58 | N=C(C[C@@H](O)COc1ccccc1-c1ccccc1)N1CCCCC1 | -25.3% (inactive) | 
59 | CCNc1ncc2nc(-c3ccc(F)cc3)c(=O)n(CCC#N)c2n1 | -24.5% (inactive) | 
60 | O=C(Nc1c2c(nn1-c1ccc(F)cc1)CS(=O)(=O)C2)C12CC3CC(CC(C3)C1)C2 |  | 8.91 µM (active)
61 | O=C1c2cccnc2C(O)N1C1CCCCC1 (configuration not stated) | -14.1% (inactive) | 
62 | COc1cccc(CNc2ccc3nc(-c4ccc(N)cc4)c(OC)n3n2)c1 |  | 5.01 µM (active)
63 | FC(F)(F)c1ccccc1-c1nc(Nc2ccncc2)c2ccccc2n1 |  | 0.631 µM (active)
64 | COc1ccccc1C(c1nnnn1C(C)(C)C)N1CCN(Cc2ccncc2)CC1 (configuration not stated) |  | 3.16 µM (active)
65 | CCCC12CN3CC(CCC)(CN(C1)C3C(O)C(O)C(O)CO)C2=O (configuration not stated) | 0.643% [at 11.4 µM] (inactive) | 
66 | CSc1nncn1/N=C/c1ccc2c(c1)OCO2 |  | 8.91 µM (active)

Row | SMILES | activity, negative = inhibition | AC50
67 | O=C(N/N=C/c1c[nH]c2ccccc12)c1cc(-c2ccc(-c3ccccc3)cc2)n[nH]1 | -5.85% [at 2.29 µM] (inactive) | 
68 | Cc1ccc(C(=O)N/N=C/c2ccc(S(=O)(=O)O)o2)c(Cl)c1 | 8.51% (inactive) | 
69 | CCN(CC)S(=O)(=O)c1cc(C(=O)Nc2ccncc2)ccc1Cl |  | 1 µM (active)
70 | CCCCC#Cc1ccccc1CC(=O)Nc1ccccc1 |  | 1 µM (active)
71 | COCCNc1ncnc2ccc(-c3ccccc3C(F)(F)F)cc12 |  | 15.8 µM (active)
72 | CC[C@@H](Nc1ncnc2nc[nH]c12)C(=O)O | -5.2% [at 11.4 µM] (inactive) | 
73 | CN1CCN(S(=O)(=O)c2cc([N+](=O)[O-])ccc2N2CCCCCC2)CC1 |  | 0.794 µM (active)
74 | COc1cc(C(=O)NCC(c2cccnc2)N2CCN(C)CC2)cc(OC)c1OC (configuration not stated) | -2.25% (inactive) | 
75 | Cc1nc(CN2CCCCC2)c(O)c(=O)[nH]1 | -5.47% [at 11.4 µM] (inactive) | 
76 | Cc1ccc(CC(=O)N2CCN(c3cccc(C(F)(F)F)c3)CC2)cc1 |  | 3.98 µM (active)
77 | Clc1cccc(CSc2nnc(-c3sccc3-n3cccc3)o2)c1 |  | 8.91 µM (active)
78 | Clc1ccc(-c2nnc(-c3ccc(Br)cc3)c(N3CCSCC3)n2)cc1 | -17.3% (inactive) | 
79 | CCOC(=O)c1c(NC(=O)Cn2nc([N+](=O)[O-])c(Br)c2C)sc2c1CCC(C)C2 (configuration not stated) | -21.8% [at 2.29 µM] (inactive) | 
80 | COc1cc(OC)c(C2C(C(=O)Nc3ccc(C)cc3C)=C(C)Nc3ncnn32)cc1OC (configuration not stated) |  | 8.91 µM (active)
81 | COC(=O)[C@@]1(Cc2ccccc2)[C@H]2c3cc(C(=O)N(C)C)n(Cc4ccsc4Br)c3C[C@H]2CN1C(=O)c1ccccc1 |  | 1.58 µM (active)
82 | CN(Cc1cccc2ccccc12)Cc1cccc2ccccc12 | -53.9% [at 11.4 µM] (inactive) | 
83 | CCc1ccc(NC(=O)Cn2nc(C(F)(F)F)c3c2CCC3)cc1 |  | 12.6 µM (active)
84 | O=c1cc(-c2ccccc2)[nH]n1-c1ccc([N+](=O)[O-])cc1 |  | 14.1 µM (active)
85 | COc1cc(/C=N/NC(=O)c2cccnc2)ccc1OC(=O)c1ccco1 |  | 14.1 µM (active)
86 | O=C(NN=C1c2ccccc2-c2ccccc21)c1ccccn1 |  | 14.1 µM (active)
87 | CCCC[C@@H]1C[C@H]1C(NC(=O)c1ccccc1)c1ccc(Cl)cc1 (some centres not stated) |  | 3.98 µM (active)
